Tb PFK block = T. brucei PFK enzyme inhibition; O15648; T. brucei PFK, ADP-Glo luminescence; Potency, µM (titrated, usually from 57.5 µM), most hits filed as inhibitors; 330,000 tested, 0.17% active; note: nearly all actives have a fitted effect of over 60% in size
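Luminescent ADP detection (ADP-Glo, two-step: ATP depletion then ADP-to-ATP conversion for luciferase) reported PFK activity after 45 min room-temperature reaction of 1.25 nM enzyme with 0.5 mM F6P and 0.1 mM ATP at pH 8.0.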
VDR inhibitor = vitamin D3 receptor (human) inhibition; VDR-SRC2-3 peptide fluorescence polarization, 2 h; 400,000 tested, 0.93% active; Potency, µM, most hits filed as inhibitors; AID 504847
Target sequence (P11473 whole entry, looked up): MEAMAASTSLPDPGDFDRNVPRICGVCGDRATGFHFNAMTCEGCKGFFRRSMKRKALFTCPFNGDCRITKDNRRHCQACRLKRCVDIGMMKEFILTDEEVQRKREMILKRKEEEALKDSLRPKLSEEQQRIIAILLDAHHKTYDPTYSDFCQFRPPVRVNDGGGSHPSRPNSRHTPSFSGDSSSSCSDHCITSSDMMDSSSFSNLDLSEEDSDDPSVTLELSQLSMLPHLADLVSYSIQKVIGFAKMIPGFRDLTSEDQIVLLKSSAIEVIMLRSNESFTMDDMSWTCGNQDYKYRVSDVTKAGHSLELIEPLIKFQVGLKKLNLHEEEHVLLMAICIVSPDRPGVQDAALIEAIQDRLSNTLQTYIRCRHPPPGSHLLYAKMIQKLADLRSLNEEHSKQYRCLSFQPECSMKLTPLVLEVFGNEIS
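Measured by FP: displacement of SRC2-3 coactivator peptide from VDR by library compounds, following a two-hour ambient incubation.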
BRCA1 expr act = BRCA1 expression activation. MCF7-BRCA1-FFLuc reporter, luminescence, 48 h; response scale: scaled: vehicle 0%, 10 µM genistein 100%. Potency, µM (titrated, usually from 46.1 µM), usual class: activators. 380,000 tested, 1.1% active; note: nearly all actives have a fitted effect of over 80% in size
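Activators of BRCA1 expression were detected as increased firefly luciferase luminescence in engineered MCF7 cells after 48 h compound incubation. Signals were scaled to genistein 10 microM as full activation.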
PLK1 PBD inh = blocks phosphopeptide binding to human PLK1 polo-box domain | 360,000 tested, 2.8% active | Potency, µM, usual class: inhibitors | Plk1 PBD binding of FITC phosphopeptide, fluorescence polarization | AID 720504; note: series mostly up to about 57 µM; nearly all actives have a fitted effect of over 65% in size
Hits are given with their value; - = inactive; ? = inconclusive; . = no result shown; [ ] = remark or other dose. In the library only some 3.9% were active in any assay of this set; here they are far more common. Calls come from the whole dose curve; as a rule, active = well fitted curve in the direction sought with a large enough effect; inconclusive = small, poorly fitted or top-dose-only effect, or another doubt; inactive = no such curve, though single readings can be large; an effect the other way counts as inactive or inconclusive.

SMILES	Tb PFK block	VDR inhibitor	BRCA1 expr act	PLK1 PBD inh
CSc1nnc(Cn2c(=O)sc3ccccc32)n1CCc1ccccc1	-	-	-	21µM
O=C(c1ccccc1)N1N=C(c2ccccc2)CC1c1ccccc1O (centres undefined)	-	?	-	3.36µM
O=C(O)CSc1nnc(-c2cccs2)n1-c1ccc(Cl)cc1	-	?	-	27µM
CCCC(=O)N1CCC1(C)C(=O)Nc1cc(OC)ccc1OC (centres undefined)	.	.	-	-
Cc1cccc(OCC(=O)N2CCc3ccccc3C2)c1	-	-	-	-
COc1ccccc1CNC(=O)CSc1ccsc1[N+](=O)[O-]	-	-	13µM	-
Fc1ccccc1Cn1nnc2c(-n3ccnc3)ncnc21	-	?	-	24µM
CCCCCCCCCCCCCCCC(=O)OCC(O)C1OC(=O)C(O)=C1O (centres undefined)	.	5µM	.	.
O=[N+]([O-])c1ccc(Cl)c(S(=O)(=O)Nc2cccc(S(=O)(=O)NC3=NCCC3)c2)c1	-	79µM	-	?
CC1=C([N+](=O)[O-])C(c2ccc(Cl)cc2)NC(=O)N1C (centres undefined)	-	?	-	3µM
Cc1ccc(NC(=O)CCCN2C(=S)NC(C)(C)CC2C)cc1 (centres undefined)	-	-	-	-
CCN(CC)CC(=O)c1ccc(-c2ccccc2)cc1	?	40µM	-	?
CCc1nc(N2CCN(C(=O)c3ccccc3)CC2)c(C#N)c2c1COC(C)(C)C2	-	-	-	23.8µM
CCOc1cccc(-c2cnc3cccnn23)c1	.	.	8.91µM	-
O=C(/C=C/c1cccc([N+](=O)[O-])c1)c1ccccc1	.	20µM	.	.
COc1ccc(N2C(=NC(=O)c3ccc(Br)cc3)SC3CS(=O)(=O)CC32)cc1 (centres undefined)	-	-	-	-
Cc1[nH]c2ccccc2c1C(c1ccccn1)N1CCCC1 (centres undefined)	-	-	-	-
CN1OC[C@@H]2CN(C(=S)NCCc3ccccc3)[C@H](c3ccc(N4CCCCC4)cc3)C[C@@H]21	.	.	-	-
Cc1ccn(CCC(=O)NC2CCCc3c2cnn3-c2cccc(C)c2C)n1 (centres undefined)	-	-	-	29.9µM
CS(=O)(=O)N1CCN(c2ccc(Cl)cc2[N+](=O)[O-])CC1	-	-	-	-
Clc1ccc(-c2nn3c(C4COc5ccccc5O4)nnc3s2)cc1 (centres undefined)	-	79µM	-	21µM
CN(C)CCN1CCN(C2CN(Cc3cn(Cc4ccc(F)cc4)nn3)S(=O)(=O)C2)CC1 (centres undefined)	.	.	-	-
COc1ccc(C(=O)Nc2ccc(SC(F)F)cc2)cc1	-	-	1.3µM	-
Cc1cc(O)c(C(=O)/C=C/c2cccc([N+](=O)[O-])c2)c(=O)o1	-	-	-	?
COc1ccc(OC)c(S(=O)(=O)CC(=O)c2cc3ccc(OC)cc3oc2=O)c1	-	-	-	-
SMILES	Tb PFK block	VDR inhibitor	BRCA1 expr act	PLK1 PBD inh
O=C(OCC(=O)N1CCOCC1)c1ccc2c(c1)OCCO2	-	-	-	-
Nc1nc(N)nc(-c2cccc(Br)c2)n1	.	-	13µM	-
C(=C\c1ccc2ccccc2n1)/c1cccnc1	.	.	-	.
COc1ccc(C2=NN3C(C2)c2ccccc2OC3c2cccs2)cc1 (centres undefined)	-	-	10µM	-
COCc1cc(C)n(CC(=O)Nc2ccccc2OC)c(=O)c1C#N	-	?	-	26.7µM
Cc1cccc(-c2noc(CN(C(=O)c3ccc4c(c3)OCO4)C(C)C)n2)c1	-	-	-	27µM
C[N+]1(C)C[C@@H](O)C[C@@H]1C(=O)[O-]	.	-	.	.
O=C(NCCN1C(=O)C2C3C=CC(C3)C2C1=O)NCc1ccccc1 (centres undefined)	-	89.1µM	-	-
CSc1nc2c(c(=O)[nH]c(=O)n2C)n1Cc1ccccc1Cl	-	-	-	-
COCCNC(=O)C1Cc2cc(S(=O)(=O)N3CCCC3)ccc2N1C(C)=O (centres undefined)	-	-	-	-
O=C(O)CCN1C(=O)/C(=C\c2ccc(OCc3ccccc3)c(OCc3ccccc3)c2)SC1=S	-	-	-	-
Cc1ccc(-n2c(SCc3nc(-c4ccccc4C)no3)nnc2-c2ccncc2)cc1C	.	-	.	.
CC(=O)Oc1ccc(/C=C2/SC(=S)N(Cc3ccccc3)C2=O)cc1	-	-	-	-
COc1ccc(-c2cn(-c3ccc(C)cc3C)c(=S)[nH]2)cc1OC	-	-	-	-
O=C(O)CN1C(=O)/C(=C\c2cn(-c3ccccc3)nc2-c2ccccc2)SC1=S	-	?	-	21.2µM
O=C(/C=C/c1cccc(OCc2ccccc2)c1)c1cccnc1	-	39.8µM	-	-
Cc1ccc(CNC(=O)c2nc(S(=O)(=O)Cc3ccc(C)cc3)ncc2Cl)cc1	.	-	.	.
CC(=O)Nc1ccc(SCC(=O)NC(=O)c2ccc(S(=O)(=O)N(C)C)cc2)cc1	-	?	-	10.6µM
CSc1nnc(Cn2c(=O)sc3ccccc32)n1C	-	-	-	-
CC1=CCC(COC(=O)Nc2ccccc2)CC1 (centres undefined)	-	-	3.5µM	-
CCOCCCNC(=O)/C(C#N)=C/c1cc(Br)c(O)c(Br)c1	-	-	-	21.2µM
CCCC(=O)Nc1c(C)n[nH]c1C	-	-	-	27µM
CCOCCOC(=O)c1ccc(NC(=O)c2cc3ccccc3o2)cc1	.	-	-	-
CC(=O)c1ccc(NC(=O)CSc2nccn2Cc2ccco2)cc1	.	-	.	.
CN(C)c1ccc(C(=S)NCc2ccco2)cc1	-	?	-	19µM
SMILES	Tb PFK block	VDR inhibitor	BRCA1 expr act	PLK1 PBD inh
C[C@@]12C=CC(=O)C=C1CC[C@H]1[C@H]3CC[C@](O)(C(=O)CO)[C@]3(C)CC(=O)[C@@H]12	.	-	.	.
C/C(=N\NC(=O)c1c(Cl)cnn1C)c1cccc(NC(=O)c2ccc(C)cc2)c1	-	-	6.31µM	-
C[C@H](NC(=O)Cc1ccccc1)C(=O)N1CCC2(CC1)NCCc1[nH]cnc12	-	-	-	27µM
CCOC(=O)C1CCCN(C(=O)c2cccc(S(=O)(=O)N(C)c3ccc(C)cc3)c2)C1 (centres undefined)	-	-	-	-
O=C(CCS(=O)(=O)Cc1ccccc1)Nc1ncc([N+](=O)[O-])s1	-	-	8.91µM	-
O=C(O)c1ccc(N/N=C/c2cn(Cc3ccccc3F)c3ccccc23)cc1	-	-	-	30µM
COc1ccc2ccccc2c1C(O)c1nccn1C (centres undefined)	-	-	-	24µM
COc1ccc(-c2cc(C(=O)NC(C)c3ccccc3)c3cc(C(C)C)ccc3n2)cc1 (centres undefined)	.	-	.	.
CCCN(Cc1cc2cc(C)ccc2[nH]c1=O)C(=O)c1ccccn1	-	?	-	18.9µM
Cc1ccnc(NC(c2ccccn2)c2c(C)[nH]c3ccccc23)c1 (centres undefined)	-	?	-	12µM
C=C1NC(=O)c2cc(CN(C)c3ccc(C(=O)N[C@@H](CCC(=O)O)C(=O)O)s3)ccc2N1	.	-	.	.
C/C(Cl)=C/CSc1nn2c(=O)c3ccccc3nc2s1	-	-	?	-
O=C(NCc1ccccc1)C(C1CC1)n1c(=O)c(-c2ccco2)nc2ccccc21 (centres undefined)	.	.	.	-
CCOC(=O)C1(C)CCCN1C(=O)c1ccccc1F (centres undefined)	.	.	-	-

Screening data as filed in PubChem BioAssay.
